According to PubChem BioAssay AID1159580 (chemical genetic matrix, 2015):
The campaign covered roughly 5,500 compounds. About 2,000 (36%) were called active. Roughly 18% stayed inconclusive and do not appear here. No stated cut-off is given here; in the data, active means normalized growth mostly below about 0.91 (no sharp cut-off); inconclusive means no clear call, values can overlap the other calls; inactive means mostly above about 0.92. This is one part of the list.

Experiment: chemical genetic growth profiling, strain panel (AID 1159580);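 further: tested at 20 µM; growth read once vehicle control cultures reached saturation at 30 °C; 1 = growth at the plate median or of vehicle wells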
Conditions: growth OD

Measured: normalized growth

COc1cc(OC)c2c(=O)c(-c3ccccc3)c(C)oc2c1OC
inactive: S. cerevisiae deletion strains, locus YJR043C, strain POL32, stronger effect = lower value 1.01 | S. cerevisiae deletion strains, locus YJR075W, strain HOC1, stronger effect = lower value 1.02 | S. cerevisiae deletion strains, locus YKL009W, strain mrt4, stronger effect = lower value 1 | S. cerevisiae deletion strains, locus YKL068W, stronger effect = lower value 1 | S. cerevisiae deletion strains, locus YKL085W, strain MDH1 (second series), stronger effect = lower value 0.996 | S. cerevisiae deletion strains, locus YKL085W, strain MDH1, stronger effect = lower value 0.996 | S. cerevisiae deletion strains, locus YKL160W, strain elf1, stronger effect = lower value 1 | S. cerevisiae deletion strains, locus YKL190W, strain CNB1, stronger effect = lower value 1.01 | S. cerevisiae deletion strains, locus YKR001C, strain vps1, stronger effect = lower value 0.993 | S. cerevisiae deletion strains, locus YKR026C, strain gcn3, stronger effect = lower value 0.966 | S. cerevisiae deletion strains, locus YKR091W, strain srl3, stronger effect = lower value 0.962 | S. cerevisiae deletion strains, locus YLL001W, strain dnm1, stronger effect = lower value 1.01 | S. cerevisiae deletion strains, locus YLL026W, stronger effect = lower value 0.984 | S. cerevisiae deletion strains, locus YLL041C, strain sdh2, stronger effect = lower value 1 | S. cerevisiae deletion strains, locus YLR027C, strain aat2, stronger effect = lower value 0.982 | S. cerevisiae deletion strains, locus YLR039C, strain RIC1, stronger effect = lower value 0.984 | S. cerevisiae deletion strains, locus YLR058C, strain SHM2, stronger effect = lower value 1.01 | S. cerevisiae deletion strains, locus YLR102C, strain apc9, stronger effect = lower value 0.999 | S. cerevisiae deletion strains, locus YLR221C, strain rsa3, stronger effect = lower value 0.957 | S. cerevisiae deletion strains, locus YLR258W, strain gsy2, stronger effect = lower value 0.987 | S. cerevisiae deletion strains, locus YLR262C, strain YPT6 (second series), stronger effect = lower value 0.951 | S. cerevisiae deletion strains, locus YLR262C, strain YPT6, stronger effect = lower value 0.989 | S. cerevisiae deletion strains, locus YLR268W, strain sec22, stronger effect = lower value 0.972 | S. cerevisiae deletion strains, locus YLR320W, strain mms22, stronger effect = lower value 0.984 | S. cerevisiae deletion strains, locus YLR330W, strain CHS5, stronger effect = lower value 1.01 | S. cerevisiae deletion strains, locus YLR342W, strain FKS1 (second series), stronger effect = lower value 1.01 | S. cerevisiae deletion strains, locus YLR342W, strain FKS1, stronger effect = lower value 0.956 | S. cerevisiae deletion strains, locus YLR357W, strain rsc2, stronger effect = lower value 0.986 | S. cerevisiae deletion strains, locus YLR370C, strain arc18, stronger effect = lower value 0.977 | S. cerevisiae deletion strains, locus YLR371W, strain rom2, stronger effect = lower value 1 | S. cerevisiae deletion strains, locus YLR384C, strain iki3, stronger effect = lower value 0.98 | S. cerevisiae deletion strains, locus YLR418C, strain cdc73, stronger effect = lower value 1.03 | S. cerevisiae deletion strains, locus YML016C, strain PPZ1, stronger effect = lower value 1.01 | S. cerevisiae deletion strains, locus YML032C, strain rad52, stronger effect = lower value 0.997 | S. cerevisiae deletion strains, locus YML120C, strain ndi1, stronger effect = lower value 0.973 | S. cerevisiae deletion strains, locus YML124C, strain tub3, stronger effect = lower value 0.989 | S. cerevisiae deletion strains, locus YMR058W, strain fet3, stronger effect = lower value 0.988 | S. cerevisiae deletion strains, locus YMR078C, strain ctf18, stronger effect = lower value 0.99 | S. cerevisiae deletion strains, locus YMR125W, strain sto1, stronger effect = lower value 0.981 | S. cerevisiae deletion strains, locus YMR129W, stronger effect = lower value 0.972 | S. cerevisiae deletion strains, locus YMR205C, strain PFK2, stronger effect = lower value 0.95 | S. cerevisiae deletion strains, locus YMR223W, strain ubp8, stronger effect = lower value 0.996 | S. cerevisiae deletion strains, locus YMR231W, strain pep5, stronger effect = lower value 0.992 | S. cerevisiae deletion strains, locus YMR263W, strain SAP30, stronger effect = lower value 1.02 | S. cerevisiae deletion strains, locus YMR307W, strain GAS1, stronger effect = lower value 1.02 | S. cerevisiae deletion strains, locus YNL067W, strain RPL9B, stronger effect = lower value 1.02 | S. cerevisiae deletion strains, locus YNL071W, strain lat1, stronger effect = lower value 0.984 | S. cerevisiae deletion strains, locus YNL128W, strain TEP1, stronger effect = lower value 1.04 | S. cerevisiae deletion strains, locus YNL153C, strain GIM3, stronger effect = lower value 1.01 | S. cerevisiae deletion strains, locus YNL209W, strain ssb2, stronger effect = lower value 0.982 | S. cerevisiae deletion strains, locus YNL233W, strain BNI4, stronger effect = lower value 1 | S. cerevisiae deletion strains, locus YNL248C, strain rpa49, stronger effect = lower value 1.01 | S. cerevisiae deletion strains, locus YNL250W, strain rad50, stronger effect = lower value 0.994 | S. cerevisiae deletion strains, locus YNL271C, strain bni1, stronger effect = lower value 1 | S. cerevisiae deletion strains, locus YNL298W, strain CLA4, stronger effect = lower value 1.01 | S. cerevisiae deletion strains, locus YNL307C, strain MCK1, stronger effect = lower value 0.978 | S. cerevisiae deletion strains, locus YNL322C, strain KRE1 (second series), stronger effect = lower value 0.979 | S. cerevisiae deletion strains, locus YNL322C, strain KRE1, stronger effect = lower value 1.01 | S. cerevisiae deletion strains, locus YNR049C, strain mso1, stronger effect = lower value 0.976 | S. cerevisiae deletion strains, locus YNR052C, strain pop2, stronger effect = lower value 1.01 | S. cerevisiae deletion strains, locus YOL006C, strain TOP1, stronger effect = lower value 1.02 | S. cerevisiae deletion strains, locus YOL012C, strain htz1 0.978 | S. cerevisiae deletion strains, locus YOL147C, strain pex11, stronger effect = lower value 0.992 | S. cerevisiae deletion strains, locus YOR001W, strain rrp6, stronger effect = lower value 1.01 | S. cerevisiae deletion strains, locus YOR061W, strain CKA2, stronger effect = lower value 1.01 | S. cerevisiae deletion strains, locus YOR069W, strain VPS5, stronger effect = lower value 1 | S. cerevisiae deletion strains, locus YOR070C, strain gyp1, stronger effect = lower value 0.987 | S. cerevisiae deletion strains, locus YOR080W, strain dia2, stronger effect = lower value 0.989 | S. cerevisiae deletion strains, locus YOR083W, strain WHI5, stronger effect = lower value 1.01 | S. cerevisiae deletion strains, locus YOR106W, strain vam3, stronger effect = lower value 0.994 | S. cerevisiae deletion strains, locus YOR136W, strain idh2, stronger effect = lower value 0.993 | S. cerevisiae deletion strains, locus YOR144C, strain elg1, stronger effect = lower value 0.999 | S. cerevisiae deletion strains, locus YOR184W, strain ser1, stronger effect = lower value 0.999 | S. cerevisiae deletion strains, locus YOR265W, strain rbl2, stronger effect = lower value 0.987 | S. cerevisiae deletion strains, locus YOR270C, strain vph1, stronger effect = lower value 0.989 | S. cerevisiae deletion strains, locus YOR290C, strain snf2, stronger effect = lower value 0.933 | S. cerevisiae deletion strains, locus YOR316C, strain cot1, stronger effect = lower value 1 | S. cerevisiae deletion strains, locus YPL051W, strain arl3, stronger effect = lower value 1 | S. cerevisiae deletion strains, locus YPL055C, strain LGE1, stronger effect = lower value 1.04 | S. cerevisiae deletion strains, locus YPL078C, strain atp4, stronger effect = lower value 0.995 | S. cerevisiae deletion strains, locus YPL106C, strain sse1, stronger effect = lower value 0.942 | S. cerevisiae deletion strains, locus YPL240C, strain hsp82, stronger effect = lower value 0.983 | S. cerevisiae deletion strains, locus YPL241C, strain CIN2, stronger effect = lower value 1.01 | S. cerevisiae deletion strains, locus YPR119W, strain clb2, stronger effect = lower value 0.99 | S. cerevisiae deletion strains, locus YPR141C, strain kar3, stronger effect = lower value 1 | S. cerevisiae deletion strains, locus YPR163C, strain tif3, stronger effect = lower value 0.992 | S. cerevisiae deletion strains, locus YPR167C, strain met16, stronger effect = lower value 1 | S. cerevisiae deletion strains, strain wtn01, stronger effect = lower value 0.997 | S. cerevisiae strains, strain wild type, stronger effect = lower value 1.02
